Data: PubChem BioAssay
Active and inactive are the calls of the source. Unless noted, the rule behind the calls is not given here.

Legend:
[1] = compound effects on lung adenocarcinoma cell viability – A549, calcein-AM fluorescence, 48 h, basal, profiling panel (AID 1162); conditions: higher = more signal; note: test concentration not given here
[2] = compound effects on differentiated 3T3-L1 adipocyte viability – cell-based, 3T3-L1 adipocytes, calcein-AM fluorescence, 48 h, basal, profiling panel (AID 1163); conditions: 3T3-L1 adipocytes viability, higher = more signal; note: test concentration not given here
[3] = compound effects on hepatocellular carcinoma cell viability – HepG2, calcein-AM fluorescence, 48 h, basal, profiling panel (AID 1164); conditions: higher = more signal; note: test concentration not given here
[4] = compound effects on multiple myeloma cell viability – MM1S, calcein-AM fluorescence, 48 h, basal, profiling panel (AID 1165); conditions: higher = more signal; note: test concentration not given here
[5] = calcein-AM signal in unstimulated myeloma cells – cell-based, calcein-AM fluorescence, 48 h, PK04 Diversity Set, profiling panel (AID 1166); conditions: RPMI8226 myeloma viability, higher = more signal;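 note: cells grown under basal conditions without added stimulus; test concentration not given here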
[6] = JC-1 mitochondrial signal, unstimulated HepG2 cells – cell-based, JC-1 fluorescence, 24 h, 100 nL compound, profiling panel (AID 1167); conditions: HepG2 mitochondrial potential, higher = more signal; note: test concentration not given here
[7] = JC-1 mitochondrial signal, unstimulated adipocytes – cell-based, JC-1 fluorescence, 3T3-L1 adipocytes, 24 h, 100 nL compound, profiling panel (AID 1168); conditions: JC-1 mitochondrial fluorescence, higher = more signal, called active from +8 up or from −8 down; note: test concentration not given here
[8] = JC-1 mitochondrial signal, unstimulated myeloma cells – cell-based, JC-1 fluorescence, RPMI8226, 24 h, 100 nL compound, profiling panel (AID 1169); conditions: JC-1 mitochondrial potential fluorescence, higher = more signal; note: test concentration not given here
[9] = JC-1 mitochondrial signal, unstimulated MM1S myeloma – cell-based, JC-1 fluorescence, 24 h, 100 nL compound, profiling panel (AID 1170); conditions: MM1S mitochondrial potential, higher = more signal; note: test concentration not given here
[10] = resazurin metabolic signal in A549 cells – cell-based, resazurin fluorescence, 24 h, PK04 Diversity Set, profiling panel (AID 1171); conditions: A549 viability, higher = more signal, called active from +8 up or from −8 down; note: test concentration not given here
[11] = resazurin metabolic signal in HepG2 cells – cell-based, resazurin fluorescence, 24 h, PK04 Diversity Set, profiling panel (AID 1172); conditions: HepG2 viability, higher = more signal; note: test concentration not given here
[12] = budding yeast growth changes without added modifier – OD600, strain BY4716, 24 h, basal condition, primary screen (AID 1173); conditions: S. cerevisiae BY4716 growth, OD600, 24 h; higher = more signal, called active from +8 up or from −8 down
[13] = viability profiling in MM1S myeloma cells – cell-based, resazurin fluorescence, basal, 24 h, PK04 Diversity Set, profiling panel (AID 1174); conditions: higher = more signal, called active from +8 up or from −8 down; note: test concentration not given here
[14] = target: Dihydroorotate dehydrogenase (quinone), mitochondrial (Plasmodium falciparum (isolate 3D7)) (UniProt Q08210); assay: inhibition of P. falciparum DHODH – biochemical, C-terminal His tag, absorbance 600 nm, primary screen (AID 1175); conditions: PfDHODH enzyme, DCIP absorbance 600 nm; higher = more signal, called active from +8 up or from −8 down;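 note: recombinant parasite enzyme with a five histidine tag at its C terminus; test concentration not given here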
[15] = inhibition of PAO1 biofilm formation – strain PAO1, LB-PBS medium, absorbance 600 nm, primary screen (AID 1176); note: test concentration not given here; conditions: P. aeruginosa PAO1 growth/biofilm, A600, 12 h; higher = more signal
[16] = growth modulation of vineyard yeast isolate – strain RM11-1a, OD600, basal, 24 h, primary screen (AID 1177);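 note: cultures grown under basal conditions with no added stressor; test concentration not given here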; conditions: S. cerevisiae RM11-1a growth, OD600, 24 h; higher = more signal, called active from +8 up or from −8 down
[17] = growth of efflux-deficient E. coli DRC39 – strain DRC39, OD650, 24 h, E. coli filamentation inducers, primary screen (AID 1178);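 note: growth measured as culture turbidity by optical density at 650 nm; test concentration not given here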; conditions: E. coli DRC39 acrAB, higher = more signal, called active from +8 up or from −8 down
[18] = growth of efflux-deficient E. coli DRC39 – strain DRC39, OD650, 48 h, E. coli filamentation inducers, primary screen (AID 1179);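 note: screen aims at cell division blockers that make cells filament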; conditions: E. coli DRC39 delta-acrAB growth, higher = more signal, called active from +8 up or from −8 down
[19] = viability profiling in RPMI8226 myeloma cells – cell-based, resazurin fluorescence, basal, 24 h, PK04 Diversity Set, profiling panel (AID 1180); conditions: higher = more signal;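 note: RPMI8826 multiple myeloma cell line at 5000 cells per well; test concentration not given here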
[20] = target: E3 ubiquitin-protein ligase XIAP (Homo sapiens) (UniProt P98170); assay: small molecules binding XIAP protein – biophysical, small-molecule microarray, fluorescence 635 nm, primary screen (AID 1181); conditions: higher = more signal;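 note: score merges 667 nm emission and signal to noise over triplicate slides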
Chain of E3 ubiquitin-protein ligase XIAP (Homo sapiens) (P98170 whole entry, looked up): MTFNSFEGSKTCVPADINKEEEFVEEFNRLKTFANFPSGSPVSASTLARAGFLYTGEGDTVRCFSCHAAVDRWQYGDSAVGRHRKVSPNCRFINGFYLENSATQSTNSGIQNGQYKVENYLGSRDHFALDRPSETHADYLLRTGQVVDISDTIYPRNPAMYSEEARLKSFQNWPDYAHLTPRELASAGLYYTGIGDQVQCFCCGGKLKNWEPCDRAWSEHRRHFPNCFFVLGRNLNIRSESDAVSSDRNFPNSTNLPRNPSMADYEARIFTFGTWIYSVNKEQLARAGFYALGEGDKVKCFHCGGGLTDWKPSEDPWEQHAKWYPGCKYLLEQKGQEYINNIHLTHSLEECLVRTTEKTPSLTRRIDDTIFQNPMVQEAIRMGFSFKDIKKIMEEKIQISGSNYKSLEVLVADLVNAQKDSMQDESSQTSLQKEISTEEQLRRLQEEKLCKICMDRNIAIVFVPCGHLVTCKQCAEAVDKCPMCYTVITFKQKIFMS

Chain of Dihydroorotate dehydrogenase (quinone), mitochondrial (Plasmodium falciparum (isolate 3D7)) (Q08210 whole entry, looked up): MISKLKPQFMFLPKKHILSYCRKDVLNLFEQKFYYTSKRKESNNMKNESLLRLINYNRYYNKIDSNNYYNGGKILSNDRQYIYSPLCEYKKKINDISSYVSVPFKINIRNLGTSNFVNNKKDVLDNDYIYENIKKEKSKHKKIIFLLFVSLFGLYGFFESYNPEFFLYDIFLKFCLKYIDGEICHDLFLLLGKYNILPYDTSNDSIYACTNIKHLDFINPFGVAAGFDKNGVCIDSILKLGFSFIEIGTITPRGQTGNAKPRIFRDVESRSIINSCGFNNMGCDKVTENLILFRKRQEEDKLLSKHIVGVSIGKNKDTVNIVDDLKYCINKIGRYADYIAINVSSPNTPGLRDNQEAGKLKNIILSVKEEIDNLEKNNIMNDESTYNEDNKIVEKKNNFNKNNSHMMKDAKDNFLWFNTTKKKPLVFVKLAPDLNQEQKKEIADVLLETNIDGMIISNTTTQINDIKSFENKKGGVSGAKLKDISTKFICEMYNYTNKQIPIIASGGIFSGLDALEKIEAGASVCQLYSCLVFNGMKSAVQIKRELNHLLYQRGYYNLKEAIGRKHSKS

SMILES	z-score [1]	z-score [2]	z-score [3]	z-score [4]	z-score [5]	z-score [6]	z-score [7]	z-score [8]	z-score [9]	z-score [10]	z-score [11]	z-score [12]	z-score [13]	composite z-score [14]	z-score [15]	z-score [16]	z-score [17]	z-score [18]	z-score [19]	composite z-score [20]
COCCOC(=O)N1C(=O)[C@@]2(c3cc(C#CC4=CCCCC4)ccc31)[C@H](c1ccc(O)cc1)N1[C@H](c3ccccc3)[C@H](c3ccccc3)OC(=O)[C@H]1[C@@H]2C(=O)N1CCCCCCC1	1.43	1.06	0.0785	-0.278	-0.641	-0.926	1.37 (inactive)	-0.247	0.12	0.676 (inactive)	0.32	-0.615 (inactive)	1.17 (inactive)	0.104 (inactive)	1.35 (inactive)	0.19 (inactive)	0.15 (inactive)	1.29 (inactive)	0.768	-0.445
CC(C)[C@H]1NC(=O)[C@@]23C(=O)N[C@@H](Cc4ccccc4)C2[C@H](C)[C@@]2(C)O[C@H]2C3/C=C/C/C=C\CNC(=O)[C@H](C)NC1=O (stereo not given in full)	0.011	0.657	-0.614	0.434	-0.938	-0.458	-0.0933 (inactive)	0.279	0.498	0.0653 (inactive)	-0.546	0.976 (inactive)	0.323 (inactive)	-0.0591 (inactive)	1.13 (inactive)	1.01 (inactive)	-0.198 (inactive)	-0.301 (inactive)	0.142	-0.129
COC(=O)c1ccc(C#CC(NP(=O)(c2ccccc2)c2ccccc2)c2ccccc2)cc1 (stereo not given)	-0.341	-0.0724	0.428	-3.15	-3.5	-0.798	-0.174 (inactive)	-0.352	-1.3	-0.491 (inactive)	-0.0848	0.441 (inactive)	0.693 (inactive)	-3.37 (inactive)	0.231 (inactive)	0.919 (inactive)	0.37 (inactive)	0.369 (inactive)	1.26	0.063
CCOC(=O)C[C@H]1[C@H](OC(=O)c2ccccc2-c2ccccc2)[C@@H](NC(=O)c2ccc(-c3ccccc3)cc2)c2cc(OCCCO)ccc2N1C(=O)Cc1ccc(OC)cc1	-0.183	-0.367	0.29	0.0542	-0.997	0.181	-0.421 (inactive)	-0.616	0.103	0.0911 (inactive)	-0.235	-0.034 (inactive)	-0.0275 (inactive)	-1.29 (inactive)	0.2 (inactive)	-0.28 (inactive)	-0.489 (inactive)	-0.628 (inactive)	0.364	-0.16
Cc1ccccc1C(O)C1C=CC2C(=O)N(c3ccccc3)C(=O)C2N1Nc1ccc(C#N)cc1 (stereo not given)	0.916	-0.175	2.03	-0.113	0.0872	0.258	-1.55 (inactive)	-0.472	0.99	0.682 (inactive)	-0.709	-0.257 (inactive)	0.132 (inactive)	0.513 (inactive)	1.26 (inactive)	0.302 (inactive)	0.493 (inactive)	0.0888 (inactive)	-0.0953	0.198
CCCC[C@@H]1C[C@H]1[C@@H](NC(=O)c1cccs1)c1ccc(Cl)cc1	-1.36	1.11	-1.02	-0.992	-2.99	-1.16	0.53 (inactive)	-0.912	-0.53	0.6 (inactive)	-0.513	0.831 (inactive)	-0.0593 (inactive)	-3.8 (inactive)	2.82 (inactive)	0.595 (inactive)	-0.249 (inactive)	-0.586 (inactive)	0.513	0.267
COCCOC(=O)N1C(=O)[C@@]2(c3cc(C#CCCO)ccc31)[C@H](c1ccc(O)cc1)N1[C@H](c3ccccc3)[C@H](c3ccccc3)OC(=O)[C@H]1[C@@H]2C(=O)Nc1nc2ccccc2s1	0.615	1.62	-0.425	-0.24	-1.53	-3.45	-2.22 (inactive)	-0.684	-1.11	-0.192 (inactive)	0.484	-0.297 (inactive)	-0.617 (inactive)	0.864 (inactive)	0.485 (inactive)	0.39 (inactive)	0.438 (inactive)	-0.619 (inactive)	0.179	0.267
CC(C)NC(=O)[C@@]1(Cc2ccccc2I)c2ccccc2C(=O)N(C2CCCCC2)[C@H]1c1ccc(CO)cc1	0.377	0.967	-0.476	-0.533	-3.89	1.54	-0.68 (inactive)	-0.941	-1.36	0.778 (inactive)	0.524	-0.557 (inactive)	0.224 (inactive)	-1.45 (inactive)	0.593 (inactive)	1.31 (inactive)	0.545 (inactive)	0.267 (inactive)	0.751	0.106
